Among the data in article PMC7826789 (International Journal of Molecular Sciences, 2021) are Kinases covered values, retold here.

The first assay has as its system CDK2.
Turning to `CC(C)COC(=O)c1ccc2c(c1)/C(=C/Nc1ccc(S(N)(=O)=O)cc1)C(=O)N2` [GW416981X], the Kinases covered result is given as “CDK2”. Same read-out and setting: then `NS(=O)(=O)c1ccc(N/N=C2\C(=O)Nc3ccc(-c4cnco4)cc32)cc1` [GW276655], with “CDK2”. Still for that read-out and setting: the result for `O=C(Nc1n[nH]c2nc(-c3ccc(O)cc3)c(Br)cc12)C1CC1` [SB-725317] reads “CDK2”; that for `NS(=O)(=O)c1ccc(N/N=C2\C(=O)Nc3ccc(Cl)cc32)cc1` [GW280670X], “CDK2”; that for `NS(=O)(=O)c1ccc(N/N=C2\C(=O)Nc3ccc(C(=O)NCc4ccncc4)cc32)cc1` [GW300657X], “CDK2”.

`NS(=O)(=O)c1ccc(Nc2ncc(-c3ccccc3)o2)cc1` [GW572399X]: the Kinases covered entry is reported as “CDK2”.

Another assay deals with CLK1.
For `CCOc1ccc2c(-c3ccnc(Nc4cc(OC)cc(C(F)(F)F)c4)n3)cnn2n1` [GW807982X], the Kinases covered entry was “CLK1”. The same measure, in the same setting: the result for `CCOc1ccc2c(-c3ccnc(Nc4cccc(C(F)(F)F)c4)n3)cnn2n1` [GW811761X] reads “CLK1”; that for `CCCNC(=O)c1ccc(Nc2ncc(C(F)(F)F)c(Nc3ccccc3C(C)=O)n2)c(Br)c1` [BI00801818], “CLK1”. The same measure, in the same setting: the result for `CC(C)C(=O)N[C@@H]1CCN(C(=O)Nc2nc3c(s2)-c2nc(-c4ccccc4Cl)ncc2CC3)C1` [BI00047804] reads “CLK1”. Same read-out and setting: the result for `CNC(=O)c1c(F)cccc1Nc1nc(Nc2cc3c(cc2OC)CCN3C(=O)CN(C)C)nc2[nH]ccc12` [GSK1838705] reads “CLK1”.

The next assay relates to CLK2.
As for `COc1ccc2c(-c3ccnc(Nc4cccc(OC(F)(F)F)c4)n3)cnn2n1` [GW810372X], the Kinases covered entry was “CLK2”. Still for that read-out and setting: the result for `CCOc1ccc2c(-c3ccnc(Nc4cc(OC)cc(C(F)(F)F)c4)n3)cnn2n1` [GW807982X] reads “CLK2”; that for `CCOc1ccc2c(-c3ccnc(Nc4cccc(C(F)(F)F)c4)n3)cnn2n1` [GW811761X], “CLK2”. Still for that read-out and setting: then `NS(=O)(=O)c1ccc(N/N=C2\C(=O)Nc3ccc(C(=O)NCCc4c[nH]cn4)cc32)cc1` [GW300660X], with “CLK2”; and `CNC(=O)c1c(F)cccc1Nc1nc(Nc2cc3c(cc2OC)CCN3C(=O)CN(C)C)nc2[nH]ccc12` [GSK1838705], with “CLK2”.
